Consider 39 compounds from PubChem BioAssay (NCATS).

Results filed as inconclusive are left out. Entries that show only a call come without a potency. Activity calls are given as the source filed them. The call rests on the fitted dose curve; in most records, active means well fitted inhibition curve with a large enough effect; inconclusive means small, poorly fitted or top-dose-only effect; inactive means flat fitted curve, though single readings scatter.
Potency means the concentration at half of the fitted maximal effect.

A short description of this assay: qHTS for Inhibitors of Plasmodium falciparum (7G8) proliferation (AID 504316). Further: nearly all actives have a fitted effect of over 65% in size. The note with it: P. falciparum 7G8 in erythrocytes, SYBR Green DNA, 72 h; series mostly up to 6.7 µM. Put shortly: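 Parasite growth measured as SYBR Green DNA fluorescence (ex 485, em 535 nm) after overnight lysis following 72 h culture at 37 °C, 0.3% parasitemia, 2.5% hematocrit. Values normalized against DMSO and 0.29 uM artemisinin controls, with plate-stack correction.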
On to `COC(=O)[C@H](C=C[C@H](C)Cc1cc(Br)cc(OCc2ccccc2)c1OC)OCc1ccccc1`, for which the Potency result is “inactive”.
For `COC(=O)C1=C(C(=O)OC)[C@@H]2N(C)c3ccc(OC)cc3[C@@]23C[C@@H](C(=O)OC)N(C(=O)c2ccco2)C3=N1`, the Potency result is “inactive”.
The result for `CCOC(=O)OC[C@H]1O[C@H](C#Cc2ccc(C(C)(C)C)cc2)C=C[C@H]1OC(=O)OCC` reads 2.13 µM (active); that for `CCCCCCCC=CC1=CC2(C)CC1(C)C(CCCCCCC)CC2=O` (centres undefined), “inactive”.
For the compound `Cc1cc(F)ccc1O[C@H]1C=C[C@@H](c2ccc3c(c2)OCO3)O[C@H]1CO`, the Potency entry is “inactive”.
The result for `C=CCN=C1NC(CCc2ccccc2)C(C(=O)OC)=C(C)N1CC` (centres undefined) reads “inactive”; that for `COc1ccc(COC(=O)NN=C2C[C@@H](O)[C@@H](O)[C@@H]3[C@H]4C(=O)N([C@@H](C)c5ccccc5)C(=O)[C@@H]4CC[C@H]23)cc1`, “inactive”; that for `COC(=O)N[C@@H](c1ccco1)C(C(C)=O)C(=O)OC` (some centres undefined), “inactive”.
For `COc1ccc(OC[C@@H]2CC3[C@@H](CC[C@@H](C)[C@H]3c3ccc(Br)cc3)C(=O)O2)cc1` (some centres undefined), the Potency result was “inactive”.
For `COC(=O)N1C2=C(c3ccccc3[C@@H]1CC(=O)O)[C@@H]1O[C@@H](C2)c2ccccc21` the value was “inactive”; for `C=C=CCCN1C(=O)NC(c2ccccc2)C(C(=O)OC)=C1C` (centres undefined), “inactive”.
The result for `COC(=O)c1ccccc1C[C@]1(C(=O)OC)C=C[C@H](C)[C@@H](c2ccccc2)N1C(=O)C(F)(F)F` reads “inactive”; that for `COc1ccc(O[C@H]2C=C[C@@H](c3ccccc3)O[C@H]2CON=C2c3cc(OC)ccc3O[C@H](c3cccc(OC)c3)[C@H]2O)cc1`, 1.69 µM (active); that for `N#CCCCSc1nnnn1-c1cc(C(F)(F)F)cc(C(F)(F)F)c1`, “inactive”.
The result for `CC(=O)OC[C@H]1O[C@H](CC=NO[C@H](C)CN2CCCCc3nc(C)c(C)cc32)C=C[C@@H]1OC(C)=O` reads “inactive”.
For `COC1=C[C@H](C(=O)NCCOC(C)=O)[C@H](C)[C@@H](c2ccccc2)CC1=O`, the Potency result is “inactive”.
Consider `COC1=C[C@H](C(=O)NCCOC(C)=O)[C@@]2(C)Cc3ccccc3[C@@H]2CC1=O`, for which the Potency result was “inactive”.
As for `COc1ccc([C@]23Cc4ccccc4[C@H](O2)c2c(c4ccc(OC)cc4oc2=O)O3)cc1`, the Potency was 1.69 µM (active).
For `CC(=O)C1=C(C)N(Cc2ccccc2)C(=O)NC1c1ccco1` (centres undefined) the value was “inactive”.
The result for `C=CC[C@@H]1C=C[C@H](ON=C(C)CCN2CCCc3nc(C)c(C)cc32)[C@H](CO)O1` reads 0.0757 µM (active).
The result for `COCCN1C(=O)C2=C(C1=O)C1N(C)c3ccccc3[C@@]13C[C@@H](CO)N(S(=O)(=O)c1ccc(OC)cc1)C3=N2` (some centres undefined) reads “inactive”.
Turning to `COC(=O)CC=C1c2ccccc2OC[C@@H](OC)[C@H]1C`, the Potency entry is “inactive”.
The result for `CCCC[C@]12Cc3cc(OC)c(OC)cc3[C@H](O1)C1=C(CC3(CCCCC3)OC1=O)O2` reads “inactive”.
As for `COC(=O)CC=C[C@H](C)[C@@H](NC(=O)C(F)(F)F)c1ccccc1Br`, the Potency result is “inactive”.
Turning to `CC(C)(C)Nc1oc(-c2ccccc2)nc1-c1ccccc1`, the Potency result is “inactive”.
The result for `CCN1C(=O)N[C@@H](c2cccc(C(F)(F)F)c2)[C@H](C(C)=O)[C@H]1C` reads “inactive”; that for `COCCN1C(=O)NC(CCc2ccccc2)C(C(=O)OC)=C1C` (centres undefined), “inactive”.
The result for `C[C@@H]1CC[C@H]2C(=O)O[C@H](COc3ccc(C(C)(C)C)cc3)CN2[C@@H]1c1ccc(Br)cc1` reads “inactive”; that for `COC(=O)C1=C(C(=O)OC)[C@@H]2Nc3ccccc3[C@@]23C[C@@H](C(=O)OC)N(C(=O)Nc2ccc(C(F)(F)F)cc2)C3=N1`, “inactive”; that for `C=CCN=C1NC(c2cccc(F)c2)C(C(=O)OC)=C(C)N1Cc1ccccc1` (centres undefined), “inactive”.
For `CC(C)CON=C1C[C@@H](O)[C@@H](O)[C@@H]2[C@H]3C(=O)N(C[C@@H]4CCCO4)C(=O)[C@@H]3CC[C@@H]12` the value was “inactive”; for `O=C(C=NO)NCCCCNC(=O)C=NO`, “inactive”; for `CC(=O)C1=C(C)N(Cc2ccccc2)C(=O)NC1c1cccc(F)c1` (centres undefined), “inactive”.
For the compound `COc1ccc(O[C@H]2C=C[C@@H](c3ccccc3)O[C@H]2COC(=O)CCC(C)=NO[C@@H]2O[C@H](COC(C)=O)[C@@H](OC(C)=O)[C@H](OC(C)=O)[C@@H]2OC(C)=O)cc1`, the Potency entry was “inactive”.
For `CC(=O)C1=C(C)N(CC#C[Si](C)(C)C)C(=O)N(C(C)=O)C1c1ccccc1` (centres undefined) the value was “inactive”; for `COC(=O)c1ccc(CN2C(=O)[C@]3(OCCC=C[C@@H]3C)c3ccccc32)cc1`, “inactive”; for `COc1cc(C(CC2=CCCCC2)NC(=O)C(F)(F)F)cc(OC)c1OC` (centres undefined), “inactive”.
The result for `C[C@H]1Cc2c(-c3ccccc3)nc3c(c2CO1)CN(C(=O)Nc1cccc(C#N)c1)CC3` reads “inactive”.
The result for `CCCNC(=O)OC[C@H]1O[C@H](CCON=C(C)CCN2CCCc3nc(C)c(C)cc32)C=C[C@H]1Oc1ccc(OC)cc1` reads 1.35 µM (active).
